Bioassay records from PubChem BioAssay.
CYP2C9 inhib: blocks human cytochrome P450 2C9 | P11712 | CYP2C9 Supersomes, luciferin-H conversion, luminescence | inhibition, % at 5 µM | 96,000 compounds, 20% hits | AID 777;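 active means blocking of liver enzyme CYP2C9 beyond about 50% at 5 µM, limit read from the data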
Target sequence (P11712 whole entry, looked up): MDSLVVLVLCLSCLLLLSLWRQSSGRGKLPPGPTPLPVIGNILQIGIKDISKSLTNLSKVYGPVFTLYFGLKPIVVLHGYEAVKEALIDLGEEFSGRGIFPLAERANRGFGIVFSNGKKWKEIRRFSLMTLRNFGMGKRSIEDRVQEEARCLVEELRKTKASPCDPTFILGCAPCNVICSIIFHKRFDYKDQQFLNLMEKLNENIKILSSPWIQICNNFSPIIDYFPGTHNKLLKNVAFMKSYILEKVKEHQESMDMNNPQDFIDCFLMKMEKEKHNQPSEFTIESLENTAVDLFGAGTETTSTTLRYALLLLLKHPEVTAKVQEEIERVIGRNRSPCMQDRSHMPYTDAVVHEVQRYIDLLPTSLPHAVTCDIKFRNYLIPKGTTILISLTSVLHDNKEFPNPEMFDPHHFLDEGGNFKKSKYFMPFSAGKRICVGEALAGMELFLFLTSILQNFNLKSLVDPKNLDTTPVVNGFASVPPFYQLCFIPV
CYP2C9 act: CYP2C9 (human) activation | recombinant CYP2C9, luciferin-H conversion, luminescence; hits give high values; factor 1 = untreated enzyme, 0 = blocked | activation factor at 5 µM | 96,000 compounds, 1.4% hits | P11712;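 active means activation factor of 2 or more for CYP2C9 at a 5 µM dose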
CYP2C19 activ: activators of human cytochrome P450 2C19; P33261; recombinant CYP2C19, luciferin-H EGE luminescence; hits give high values; 0 = fully inhibited enzyme, 1 = untreated enzyme; activation factor at 5 µM; 96,000 tested, under 10 active; AID 1025;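 active means activation factor of at least 2 at 5 µM in the primary screen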
CYP2C19 inh: inhibitors of human CYP2C19; 96,000 compounds, 21% hits; inhibition, % at 5 µM; CYP2C19 Supersomes, luciferin-H EGE luminescence, 30 min; AID 778; P33261;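 active means CYP2C19 inhibition above a set limit at 5 µM in the primary screen, cut at about 50% in these data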
Cav3 T inh: blocks human Cav3.2 T-type calcium channel; O95180; Cav3.2-expressing cells, Fluo-4 calcium fluorescence FDSS; hits give low values; B-score at 10 µM; 100,000 compounds, 4% hits; AID 449739;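 active means single-dose well whose peak fluorescence ratio is a statistical outlier from its plate by either plate-standardised score or position-corrected B-score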
Of the large screens only hits and unclear results are named; the others gave an inactive call. A selection: hits, their analogues and other compounds. The true share with any hit is near 27%.

COc1ccc(OCC(=O)Nc2sc3c(c2C(=O)NCC2CCCO2)CCC3)cc1 (stereo not given)	CYP2C9 inhib 95, CYP2C19 inh 70
O=C(NCCc1ccccc1)c1cc2sccc2n1Cc1ccccc1	none
O=C(c1ccccc1)N1CCCC(c2ccc(Cl)cc2)=N1	CYP2C19 inh 57
Cn1c(=O)c2c(nc(CN3CCC(C(N)=O)CC3)n2CCCc2ccccc2)n(C)c1=O	CYP2C9 inhib 70.7, CYP2C19 inh 59.3
COc1ccc(S(=O)(=O)N2CCN(CC(=O)Nc3cccc(F)c3)CC2)cc1	CYP2C19 inh 54 (no result: Cav3 T inh)
CCOC(=O)c1cc(C)n(Cc2ccccc2)c1C	CYP2C9 inhib 50.1, CYP2C19 inh 65.3
O=S(=O)(c1ccc2c(c1)OCO2)N1CCN(c2nnnn2-c2ccccc2)CC1	none
Cc1nn(C(C)C(=O)Nc2ccc(Cl)cn2)c(C)c1[N+](=O)[O-] (stereo not given)	CYP2C19 inh 73.8
O=C(Nc1ncn[nH]1)c1ccc(Cl)c(S(=O)(=O)N2CCCCCC2)c1	none
Cc1ccc(NS(=O)(=O)c2ccccc2)c2c1CC(C)(C)O2	CYP2C9 act 2, CYP2C19 inh 65.7
CCOc1ccc(C(=O)Nn2cnnc2)cc1	CYP2C9 inhib 76.2, CYP2C19 inh 73.7
CCn1nnnc1SCC(=O)c1ccc2c(c1)OCCO2	none (no result: Cav3 T inh)
COc1ccc(N(CC(=O)NCc2cccnc2)S(=O)(=O)c2c(C)nn(C)c2C)cc1	CYP2C19 inh 64.0
CCc1cc2c3c(c(=O)oc2cc1OC)CCCC3	none
O=C(CN1C(=O)NC2(CCCc3ccccc32)C1=O)N1CCc2ccccc2C1 (stereo not given)	CYP2C9 inhib 59.0, CYP2C19 inh 53.6
CCOn1c(=O)c(-c2cccs2)[n+]([O-])c2ccccc21	CYP2C9 inhib 53, CYP2C19 inh 58
COc1ccc(N2CCN(C(=O)c3ccc(NS(=O)(=O)c4ccc(F)c(F)c4)cc3)CC2)cc1	CYP2C9 inhib 93
Cc1nnc(SCc2cccs2)[nH]c1=O	none (no result: CYP2C9 inhib, CYP2C9 act, CYP2C19 activ, CYP2C19 inh)
O=C1Nc2ccc(Br)cc2C1(O)Cc1ccncc1 (stereo not given)	CYP2C9 inhib 83, CYP2C19 inh 56
COc1ccccc1N(CC(=O)NC1CCCC1)C(=O)c1csnn1	CYP2C19 inh 91
CC(=O)Nc1ccc(S(=O)(=O)N2CCSC2c2ccc(C)cc2)cc1 (stereo not given)	CYP2C9 inhib 55, Cav3 T inh -4.2
CCC(Sc1nc2ccccc2c(=O)[nH]1)C(=O)O (stereo not given)	none
CCc1ccc(C(=O)COC(=O)c2cccc(N3C(=O)c4c(C)nc5ccccc5c4C3=O)c2)cc1	none (no result: Cav3 T inh)
Cc1nnsc1NC(=O)OCC(C)(C)C	none
Cc1onc(-c2ccccc2)c1C(=O)N1CCN(C/C=C/c2ccccc2)CC1	none (no result: Cav3 T inh)
O=C(Nc1cccc(Cl)c1)C1CCCN(S(=O)(=O)c2cnc[nH]2)C1 (stereo not given)	CYP2C9 inhib 96, CYP2C19 inh 95
CC1=C(C(=O)OCC2CCCO2)C(c2cccc(C(F)(F)F)c2)C2=C(CC(c3ccco3)CC2=O)N1 (stereo not given)	CYP2C9 inhib 88.1, CYP2C19 inh 94.2
Cc1ccc(S(=O)(=O)N2CCN(c3ccc4nnc(-c5ccccc5)n4n3)CC2)cc1	CYP2C9 inhib 99, CYP2C19 inh 95
COC(=O)C1(S(=O)(=O)c2cccc3nsnc23)CC1	none (no result: CYP2C9 inhib, CYP2C9 act, CYP2C19 activ, CYP2C19 inh)
COC(=O)[C@H]1[C@@H](C)N(Cc2ccccc2)C(=O)N[C@H]1c1ccccc1	none (no result: CYP2C9 inhib, CYP2C9 act, CYP2C19 activ, CYP2C19 inh)
Brc1ccc(-c2nnc3n2-c2ccccc2CC3)cc1	CYP2C9 inhib 63, CYP2C19 inh 86
O=C(N1CCOCC1)N(CCN1CCOCC1)Cc1cccc(Cl)c1	none
O=C(COc1cccc2ccccc12)N1CCN(c2ccccc2)CC1	CYP2C19 inh 95.3 (no result: Cav3 T inh)
CCOC(=O)c1nc(Nc2ccc(C)cc2)c2ccccc2n1	CYP2C9 inhib 66, CYP2C19 inh 71
C#CCNC(=O)C1=C[C@@H](c2ccc(Br)cc2)C[C@@H](OCCCCO)O1	none (no result: CYP2C9 inhib, CYP2C9 act, CYP2C19 activ, CYP2C19 inh)
COc1cc(O)c(C(C)=O)c(CC(=O)O)c1	none (no result: CYP2C9 inhib, CYP2C9 act, CYP2C19 activ, CYP2C19 inh)
Cc1cc2ncn(C(=O)N3CCCCCC3)c2cc1C	none (no result: CYP2C9 inhib, CYP2C9 act, CYP2C19 activ, CYP2C19 inh)
Cc1ccccc1Nc1nc(N)nc(CSc2nc3ccccc3c(=O)n2CCCO)n1	CYP2C9 inhib 99, CYP2C19 inh 90
Cc1ccc(C(=O)C2CCN(CC(=O)Nc3ccc4c(c3)OCCO4)CC2)cc1	CYP2C9 inhib 62
COc1ccc(-c2csc(NC(=O)CC(C)C)n2)cc1	none (no result: CYP2C9 inhib, CYP2C9 act, CYP2C19 activ, CYP2C19 inh)
O=c1[nH]c2cc3c(cc2cc1C(c1nnnn1Cc1ccccc1)N1CCCCCC1)OCCO3 (stereo not given)	none
Cc1c(NC(=O)c2ccc(Br)o2)c(=O)n(-c2ccccc2)n1C	none
COc1cccc(NC(=S)N2CCN(C/C=C/c3ccccc3)CC2)c1	Cav3 T inh -4.91
CCOC(=O)CC1C(=O)NCCN1S(=O)(=O)c1ccccc1Cl (stereo not given)	none
COc1cccc(NC(=O)CNC(=O)c2ccccc2)c1	CYP2C19 inh 50.5
Oc1ccccc1-c1nc2cnccn2c1Nc1ccc2c(c1)OCCO2	CYP2C9 inhib 94, CYP2C19 inh 92
Cc1cc(NC(=O)C2CC(c3ccc(F)cc3)=NO2)n(-c2ccccc2)n1 (stereo not given)	CYP2C19 inh 68
CN1CCc2nc(NC(=O)c3cccc(OC(F)F)c3)sc2C1	none
CCN(CC)CCOc1nnc(-c2ccc(C)cc2)c2ccccc12	none
O=C(NC1CCCC1)C1CCCN(S(=O)(=O)c2ccc(-n3cnnn3)cc2)C1 (stereo not given)	none
COC(=O)c1ccccc1NC(=O)C1CCCN(c2nnc(-n3cccc3)s2)C1 (stereo not given)	none
COc1ccc(-c2nnc(SCC(=O)Nc3ccccc3)n2C)cc1	none
COc1cc(-c2nc(-c3ccccc3)c(-c3cccs3)[nH]2)cc(OC)c1O	CYP2C9 inhib 82.0, CYP2C19 inh 60.7
CC(=O)C1=C(O)C(=O)N(c2cc(C(C)(C)C)on2)C1c1ccc(C(C)C)cc1 (stereo not given)	Cav3 T inh -4.21
C[C@H](c1ccccc1)n1nnc(COCc2ccccc2)c1C#CCOCc1ccccc1	none (no result: CYP2C9 inhib, CYP2C9 act, CYP2C19 activ, CYP2C19 inh)
COc1cccc(CNC(=O)C(CCSC)NS(=O)(=O)c2ccc3c(c2)oc(=O)n3C)c1 (stereo not given)	none (no result: Cav3 T inh)
COc1cc(OC)cc(C(=O)NCC(=O)N2CCCCC2)c1	none
Cc1ccc(-n2c(C)cc3c2CC(C)(C)CC3=O)cc1C	none
COc1cccc(C(O)c2nc3ccccc3n2C(C)C)c1 (stereo not given)	CYP2C19 inh 91
COc1ccc(S(=O)(=O)NNC(=O)C2Cc3c(ccc4ccccc34)O2)cc1 (stereo not given)	none
NC(=O)CC[C@@H]1NC(=O)[C@@H]2CCCN2C(=O)c2cc([N+](=O)[O-])cc(I)c2NCCCC[C@@H](C(=O)NC(CC(=O)O)C(N)=O)NC1=O (stereo not given in full)	none (no result: CYP2C9 inhib, CYP2C9 act, CYP2C19 activ, CYP2C19 inh)
O=C(NCc1ccncc1)C1CCN(S(=O)(=O)Cc2ccccc2)CC1	CYP2C9 inhib 92
O=C(CCCCCn1c(=O)[nH]c2ccsc2c1=O)NCc1cccs1	CYP2C9 inhib 81
CC(C)c1ccc(NC(=O)COc2ccc(S(=O)(=O)N3CCOCC3)cc2)cc1	none
O=C(CCCc1nc(-c2ccccc2)no1)N1CCOCC1	none
CC(C)(C)n1ncc2c(=O)n(Cc3c(F)cccc3Cl)cnc21	CYP2C19 inh 86.9
